Results from PubChem BioAssay (EPA / NIEHS).
Results filed as inconclusive are left out. Activity calls are given as the source filed them. Rule for the calls: active = hit-call score of the fitted dose curve at least 0.9, where 1 is the maximum; inconclusive = response in the unintended direction; inactive = score below 0.9.

Target: Ratio of Nucleoli Translocation and Cytoplasm, AR (gene 367) (UniProt P10275)
Experiment: UPITT_HCI_U2OS_AR_TIF2_Nucleoli_Cytoplasm_Ratio_Agonist: University of Pittsburgh U2OS Androgen Receptor-Transcriptional Intermediary Factor 2 (AR-TIF2) Agonism High Content Imaging Assay for Ratio of Nucleoli Translocation and Cytoplasm (AID 2284000);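 note: hits raise the red nucleolar to cytoplasm ratio above vehicle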
Source text: UPITT_AR_TIF2_PPIB is a cell-based, high-content imaging assay that uses U2OS, a human osteosarcoma cell line, expressing a human androgen receptor fused to red fluorescent protein and the coactivator TIF2 fused to green fluorescent protein. UPITT_HCI_U2OS_AR_TIF2_Nucleoli_Cytoplasm_Ratio_Agonist is one of four assay components measured from the UPITT_AR_TIF2_PPIB assay. It is designed to make measurements of the ratio of red fluorescence localized in the nucleolar region of the cell nucleus to red fluorescence localized in the cytoplasm as detected with high-content fluorescent imaging.Data from the assay component UPITT_HCI_U2OS_AR_TIF2_Nucleoli_Cytoplasm_Ratio_Agonist was analyzed into 1 assay endpoint. This assay endpoint, UPITT_HCI_U2OS_AR_TIF2_Nucleoli_Cytoplasm_Ratio_Agonist, was analyzed in the positive analysis fitting direction relative to DMSO as the baseline of activity. Using a type of binding reporter, measures of receptor for gain-of-signal activity can be used to understand the binding at the pathway-level as it relates to the gene AR.
Daughter plates containing 2 uL of 10 mM compounds in DMSO were prepared and replicated from the 384-well Library of Pharmacologically Active Compounds (LOPAC) master plates using the Bravo outfitted with a 384-well transfer head. Aluminum adhesive plate seals were applied with an Abgene Seal-IT 100 (Rochester, NY) plate sealer, and the plates were stored at -20 C in a Matrical MatriMinistore (Spokane, WA) automated compound storage and retrieval system. For screening, LOPAC daughter plates were withdrawn from -20C storage, thawed to ambient temperature, centrifuged 1-2 min at 50 g, and the plate seals were removed before the transfer of 98 uL of serum-free tissue culture medium (SFM) into wells using the BioTek Microflo liquid handler (BioTek, Winooski, VT) to generate a 200 uM intermediate stock concentration of library compounds (2.0% DMSO). The diluted compounds were mixed by repeated aspiration and dispensation using a 384-well P30 dispensing head on the Evolution P3 (EP3) liquid handling platform (PerkinElmer, Waltham, MA) and then 5 uL of diluted compounds was transferred to the wells of assay plates. In the LOPAC screen, compounds were individually tested at a final concentration of 20 uM (0.2% DMSO). After the diluted compounds had been transferred from the daughter plates to the primary HCS assay plates, aluminum adhesive plate seals were applied and the diluted daughter plates were stored frozen at -20C. To confirm active compounds identified in the primary screen, we withdrew the LOPAC daughter plates containing the 200 uM intermediate concentration of library compounds (2.0% DMSO) from -20C storage, thawed them to ambient temperature, centrifuged them for 1-2 min at 50 g, and removed the plate seals. A work list was generated to direct the Multiprobe Janus liquid handling platform (PerkinElmer) to cherry pick 75 uL from the wells of the diluted daughter plates that were flagged active in the primary screen and to reformat these into a 384-well plate hit confirmation daughter plate. Five microliters of primary HCS active compounds was then transferred into triplicate wells of assay plates using a 384-well P30 dispensing head on the Evolution P3 (EP3) liquid handling platform (PerkinElmer). […] Daughter plates containing 2 uL of the serially diluted compounds in DMSO were prepared and replicated from the 384-well serial dilution master plates using the Bravo outfitted with a 384-well transfer head. Aluminum adhesive plate seals were applied and plates were stored at -20C. For testing in the bioassays, daughter plates were withdrawn from -20C storage, thawed to ambient temperature, centrifuged for 1-2 min at 50 g, and the plate seals were removed before the transfer of 38 uL of SFM into wells using the BioTek Microflo liquid handler (BioTek) to generate an intermediate stock concentration of library compounds ranging from 1.95 to 500 uM (5.0% DMSO). […]

Ratio of Nucleoli Translocation and Cytoplasm, AR (gene 367), sequence (P10275 whole entry, looked up): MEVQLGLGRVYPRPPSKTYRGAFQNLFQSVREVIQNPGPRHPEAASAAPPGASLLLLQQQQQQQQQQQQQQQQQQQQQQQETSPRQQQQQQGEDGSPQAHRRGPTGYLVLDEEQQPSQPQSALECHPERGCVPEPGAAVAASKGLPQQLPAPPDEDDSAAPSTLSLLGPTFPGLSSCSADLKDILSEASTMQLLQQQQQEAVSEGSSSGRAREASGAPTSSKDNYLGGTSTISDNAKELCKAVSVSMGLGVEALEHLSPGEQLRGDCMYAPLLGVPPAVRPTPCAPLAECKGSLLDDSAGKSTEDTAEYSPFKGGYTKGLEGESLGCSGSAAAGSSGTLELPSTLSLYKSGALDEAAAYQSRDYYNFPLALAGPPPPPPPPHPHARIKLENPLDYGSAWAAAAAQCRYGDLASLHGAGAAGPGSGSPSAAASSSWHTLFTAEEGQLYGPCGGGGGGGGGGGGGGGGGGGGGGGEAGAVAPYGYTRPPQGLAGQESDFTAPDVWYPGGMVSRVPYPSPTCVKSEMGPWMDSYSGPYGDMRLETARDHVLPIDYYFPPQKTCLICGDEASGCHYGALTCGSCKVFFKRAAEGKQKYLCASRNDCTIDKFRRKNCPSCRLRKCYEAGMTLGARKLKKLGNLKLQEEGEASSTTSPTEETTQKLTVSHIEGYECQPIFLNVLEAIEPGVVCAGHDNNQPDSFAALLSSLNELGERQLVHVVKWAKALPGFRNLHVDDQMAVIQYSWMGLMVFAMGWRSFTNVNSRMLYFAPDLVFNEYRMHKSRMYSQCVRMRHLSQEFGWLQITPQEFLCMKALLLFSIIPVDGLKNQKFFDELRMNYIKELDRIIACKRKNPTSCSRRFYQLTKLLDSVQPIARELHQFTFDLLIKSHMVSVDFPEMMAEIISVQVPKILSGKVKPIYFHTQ

Compound	outcome	AC50
COCC(C)OCC(C)O (configuration not stated)	inactive	
N#C[C@@H]1CC(F)(F)CN1C(=O)CNC1CC2CCC(C1)N2c1ncccn1 (some centres not stated)	inactive	
CC[C@H](c1ccc(O)cc1)[C@@H](CC)c1ccc(O)cc1		50 µM (active)
c1ccc2c(c1)ccc1ccccc12	inactive	
CCCCCCCCCCCCc1ccccc1S(=O)(=O)O		90.9 µM (active)
CCCCC[C@H](O)CC(=O)CCc1ccc(O)c(OC)c1	inactive	
Cc1cc(CCN2CCN(c3nsc4ccccc34)CC2)cc2c1NC(=O)CC2(C)C	inactive	
Cc1oc(-c2ccccc2)nc1CCOc1ccc(C[C@H](Nc2ccccc2C(=O)c2ccccc2)C(=O)O)cc1	inactive	
NC(=O)N1C(=O)C(C(=O)c2cc(Cl)cs2)c2cc(F)c(Cl)cc21 (configuration not stated)	inactive	
CCC(=C(c1ccc(O)cc1)c1ccc(OCCN(C)C)cc1)c1ccccc1		26.2 µM (active)
CC(=O)CC(C)(C)O	inactive	
Nc1cccc2c(N)cccc12	inactive	
COc1cc(CCC(=O)CC(=O)CCc2ccc(O)c(OC)c2)ccc1O	inactive	
O=C(/C=C/c1ccc(O)cc1)CC(=O)/C=C/c1ccc(O)cc1	inactive	
CCCOc1sc(C(=O)N2CCC(c3cc(CN)ccc3F)CC2)c(C)c1Br		8.47 µM (active)
OCCC(F)(F)C(F)(F)C(F)(F)C(F)(F)C(F)(F)C(F)(F)C(F)(F)C(F)(F)F	inactive	
Oc1cc2ccccc2c2ccccc12	inactive	
